What was measured:
Experiment in all cases: log2 ratio of Biotin-Ahx-Ub-VS probe labelling (fragment/DMSO); higher = less target engagement (more negative = stronger competition), active = hit call of the paper (q ≤ 0.05, log2 ratio ≤ -1)
Settings in all cases: compound concentration: 200 uM; treatment time: 3 h
ALG13 = molecular target: T1, ALG13 (UniProt Q9NP73)
T1 sequence (whole entry): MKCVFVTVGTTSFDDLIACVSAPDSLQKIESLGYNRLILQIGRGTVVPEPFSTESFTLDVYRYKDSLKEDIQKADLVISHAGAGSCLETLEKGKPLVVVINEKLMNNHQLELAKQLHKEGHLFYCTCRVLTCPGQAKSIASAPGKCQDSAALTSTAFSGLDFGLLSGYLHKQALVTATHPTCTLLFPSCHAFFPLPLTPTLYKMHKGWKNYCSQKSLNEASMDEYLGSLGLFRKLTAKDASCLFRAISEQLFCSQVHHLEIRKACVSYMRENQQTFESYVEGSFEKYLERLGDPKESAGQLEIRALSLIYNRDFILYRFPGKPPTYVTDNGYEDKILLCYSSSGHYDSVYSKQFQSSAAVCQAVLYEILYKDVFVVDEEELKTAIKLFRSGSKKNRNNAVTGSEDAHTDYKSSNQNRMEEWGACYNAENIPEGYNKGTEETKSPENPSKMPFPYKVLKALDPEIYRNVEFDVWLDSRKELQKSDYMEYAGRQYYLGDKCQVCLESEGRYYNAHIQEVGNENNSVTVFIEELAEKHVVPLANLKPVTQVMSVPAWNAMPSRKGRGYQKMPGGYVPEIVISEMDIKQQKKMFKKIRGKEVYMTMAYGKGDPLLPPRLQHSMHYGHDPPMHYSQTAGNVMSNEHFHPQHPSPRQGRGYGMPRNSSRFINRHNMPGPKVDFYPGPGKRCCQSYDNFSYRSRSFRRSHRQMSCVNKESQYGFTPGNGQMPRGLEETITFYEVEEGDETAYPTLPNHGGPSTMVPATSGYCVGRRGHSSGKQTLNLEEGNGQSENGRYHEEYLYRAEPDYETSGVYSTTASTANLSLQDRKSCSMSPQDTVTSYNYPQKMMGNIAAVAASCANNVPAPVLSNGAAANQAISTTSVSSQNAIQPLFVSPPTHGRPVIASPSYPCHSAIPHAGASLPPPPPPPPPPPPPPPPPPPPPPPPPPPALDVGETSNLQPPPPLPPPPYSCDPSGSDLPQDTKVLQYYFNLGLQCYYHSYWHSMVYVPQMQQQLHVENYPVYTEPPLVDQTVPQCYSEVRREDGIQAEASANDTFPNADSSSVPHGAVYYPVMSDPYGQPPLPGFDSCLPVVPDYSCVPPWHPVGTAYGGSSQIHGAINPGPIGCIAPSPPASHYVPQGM
Procedure, shortened: (§1)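 HEK293T lysate (495 µg per sample, in Tris/CHAPS/IGEPAL buffer with protease inhibitors) was exposed in triplicate for 3 h to fragment at 200 µM or to vehicle, then to Biotin-Ahx-Ub-VS at 0.5 µM final for 1 h. Labelled DUBs were enriched on NeutrAvidin, digested with LysC and trypsin, and analysed by diaPASEF LC-MS/MS. Spectronaut label-free quantities were normalised to the global median, and values are average log2 ratios of fragment over vehicle from an unpaired t-test. Only proteins with ≥2 unique peptides were used.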

ATXN3 = ATXN3 (UniProt P54252)
Procedure, shortened: as §1

BAP1 = molecular target: T2, BAP1 (UniProt Q92560)
T2 sequence (whole entry): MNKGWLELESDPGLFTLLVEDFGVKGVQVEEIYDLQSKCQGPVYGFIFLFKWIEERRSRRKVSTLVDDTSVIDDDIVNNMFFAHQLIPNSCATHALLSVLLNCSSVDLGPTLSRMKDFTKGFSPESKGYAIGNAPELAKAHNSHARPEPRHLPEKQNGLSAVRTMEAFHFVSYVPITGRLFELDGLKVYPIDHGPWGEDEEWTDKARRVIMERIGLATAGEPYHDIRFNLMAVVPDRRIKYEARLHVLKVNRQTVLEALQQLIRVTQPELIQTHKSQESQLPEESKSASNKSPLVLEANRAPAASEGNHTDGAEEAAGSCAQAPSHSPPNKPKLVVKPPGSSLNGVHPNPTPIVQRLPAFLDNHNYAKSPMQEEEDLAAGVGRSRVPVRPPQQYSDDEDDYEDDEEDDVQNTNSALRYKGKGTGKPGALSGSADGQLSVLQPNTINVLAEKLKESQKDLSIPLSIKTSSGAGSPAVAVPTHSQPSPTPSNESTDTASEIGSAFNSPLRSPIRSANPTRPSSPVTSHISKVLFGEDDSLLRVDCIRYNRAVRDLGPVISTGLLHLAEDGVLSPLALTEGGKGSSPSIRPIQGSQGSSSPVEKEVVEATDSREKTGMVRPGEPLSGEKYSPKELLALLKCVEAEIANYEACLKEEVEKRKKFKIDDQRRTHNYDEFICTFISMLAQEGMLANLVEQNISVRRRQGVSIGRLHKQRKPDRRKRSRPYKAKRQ
Procedure, shortened: as §1

EIF3F = EIF3F (UniProt O00303)
Procedure, shortened: as §1

EIF3H = EIF3H (UniProt O15372)
Procedure, shortened: as §1

FAM105A = molecular target: T3, FAM105A (UniProt Q9NUU6)
T3 sequence (whole entry): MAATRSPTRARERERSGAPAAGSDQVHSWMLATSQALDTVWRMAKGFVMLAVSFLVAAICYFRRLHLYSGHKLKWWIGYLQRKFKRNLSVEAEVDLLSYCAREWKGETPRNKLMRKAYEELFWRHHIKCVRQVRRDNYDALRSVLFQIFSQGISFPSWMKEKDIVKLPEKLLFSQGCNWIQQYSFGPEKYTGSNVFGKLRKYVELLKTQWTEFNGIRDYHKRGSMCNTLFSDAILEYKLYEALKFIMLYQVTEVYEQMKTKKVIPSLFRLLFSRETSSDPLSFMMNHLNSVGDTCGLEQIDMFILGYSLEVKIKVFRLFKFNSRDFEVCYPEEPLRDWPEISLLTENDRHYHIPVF
Procedure, shortened: as §1

OTUB1 = OTUB1 (UniProt Q96FW1)
Procedure, shortened: as §1

OTUD4 = molecular target: T4, OTUD4 (UniProt Q01804)
T4 sequence (whole entry): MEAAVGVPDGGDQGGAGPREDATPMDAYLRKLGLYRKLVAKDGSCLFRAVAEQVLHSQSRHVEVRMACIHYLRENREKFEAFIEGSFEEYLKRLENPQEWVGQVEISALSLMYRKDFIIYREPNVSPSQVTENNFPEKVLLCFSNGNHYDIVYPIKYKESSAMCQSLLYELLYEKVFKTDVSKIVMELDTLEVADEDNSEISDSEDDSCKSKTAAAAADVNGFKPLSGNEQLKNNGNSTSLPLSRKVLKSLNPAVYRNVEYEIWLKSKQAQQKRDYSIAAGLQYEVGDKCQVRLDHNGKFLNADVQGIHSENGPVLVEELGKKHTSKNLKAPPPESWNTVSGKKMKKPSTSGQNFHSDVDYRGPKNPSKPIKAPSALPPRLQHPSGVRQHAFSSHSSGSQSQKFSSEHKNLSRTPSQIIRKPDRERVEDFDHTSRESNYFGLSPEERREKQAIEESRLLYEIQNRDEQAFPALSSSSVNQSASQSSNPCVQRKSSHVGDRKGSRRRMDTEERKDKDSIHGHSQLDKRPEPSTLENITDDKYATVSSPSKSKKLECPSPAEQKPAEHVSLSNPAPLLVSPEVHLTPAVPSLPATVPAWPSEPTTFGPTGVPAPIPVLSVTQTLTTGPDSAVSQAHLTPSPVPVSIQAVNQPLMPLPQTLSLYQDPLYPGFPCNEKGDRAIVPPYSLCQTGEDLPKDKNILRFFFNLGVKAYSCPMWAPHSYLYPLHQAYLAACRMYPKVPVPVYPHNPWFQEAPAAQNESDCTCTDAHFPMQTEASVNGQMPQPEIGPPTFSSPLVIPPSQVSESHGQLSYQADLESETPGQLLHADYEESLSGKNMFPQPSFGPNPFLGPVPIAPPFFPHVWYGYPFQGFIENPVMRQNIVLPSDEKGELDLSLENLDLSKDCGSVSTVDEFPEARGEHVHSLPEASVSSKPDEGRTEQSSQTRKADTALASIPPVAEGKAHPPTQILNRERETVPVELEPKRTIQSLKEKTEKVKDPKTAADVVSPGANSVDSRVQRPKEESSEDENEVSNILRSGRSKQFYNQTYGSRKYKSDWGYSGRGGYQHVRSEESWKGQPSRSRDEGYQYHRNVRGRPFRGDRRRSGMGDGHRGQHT
Procedure, shortened: as §1

OTUD5 = molecular target: T5, OTUD5 (UniProt Q96G74)
T5 sequence (whole entry): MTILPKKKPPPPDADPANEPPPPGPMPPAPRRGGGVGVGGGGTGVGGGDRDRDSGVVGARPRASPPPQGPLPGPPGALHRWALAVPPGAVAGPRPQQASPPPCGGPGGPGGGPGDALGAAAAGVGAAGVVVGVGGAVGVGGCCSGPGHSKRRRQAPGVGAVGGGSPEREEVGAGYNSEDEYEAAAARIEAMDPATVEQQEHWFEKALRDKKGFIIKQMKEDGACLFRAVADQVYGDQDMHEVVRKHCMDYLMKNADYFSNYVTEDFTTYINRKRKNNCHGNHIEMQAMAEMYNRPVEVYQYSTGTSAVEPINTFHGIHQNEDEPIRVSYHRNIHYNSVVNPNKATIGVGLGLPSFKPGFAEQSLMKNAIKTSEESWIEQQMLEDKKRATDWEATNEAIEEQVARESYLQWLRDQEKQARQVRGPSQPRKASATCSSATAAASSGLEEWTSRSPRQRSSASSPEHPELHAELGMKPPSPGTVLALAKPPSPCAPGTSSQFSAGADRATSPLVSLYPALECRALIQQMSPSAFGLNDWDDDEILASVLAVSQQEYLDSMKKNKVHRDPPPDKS
Procedure, shortened: as §1

Measured: log2 ratio of Biotin-Ahx-Ub-VS probe labelling

Sequence of EIF3F (O00303 whole entry): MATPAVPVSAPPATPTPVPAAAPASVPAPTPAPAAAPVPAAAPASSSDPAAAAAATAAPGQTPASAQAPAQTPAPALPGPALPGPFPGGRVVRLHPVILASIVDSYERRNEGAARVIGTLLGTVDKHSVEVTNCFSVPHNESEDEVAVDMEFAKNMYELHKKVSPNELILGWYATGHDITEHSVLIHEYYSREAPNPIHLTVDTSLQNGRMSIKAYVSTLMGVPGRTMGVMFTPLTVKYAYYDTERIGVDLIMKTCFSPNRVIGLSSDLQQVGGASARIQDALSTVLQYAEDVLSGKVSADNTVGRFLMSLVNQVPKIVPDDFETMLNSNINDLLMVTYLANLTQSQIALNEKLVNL
Sequence of ATXN3 (P54252 whole entry): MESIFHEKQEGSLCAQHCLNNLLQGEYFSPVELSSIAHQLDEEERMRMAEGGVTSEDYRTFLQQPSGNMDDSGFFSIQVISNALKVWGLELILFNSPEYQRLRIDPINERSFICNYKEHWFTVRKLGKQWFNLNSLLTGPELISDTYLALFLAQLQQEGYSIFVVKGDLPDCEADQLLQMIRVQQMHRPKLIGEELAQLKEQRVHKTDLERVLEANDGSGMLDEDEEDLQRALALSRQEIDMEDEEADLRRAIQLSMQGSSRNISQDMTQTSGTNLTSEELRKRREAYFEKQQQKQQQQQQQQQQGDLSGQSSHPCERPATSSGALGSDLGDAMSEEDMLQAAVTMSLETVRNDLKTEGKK
Sequence of OTUB1 (Q96FW1 whole entry): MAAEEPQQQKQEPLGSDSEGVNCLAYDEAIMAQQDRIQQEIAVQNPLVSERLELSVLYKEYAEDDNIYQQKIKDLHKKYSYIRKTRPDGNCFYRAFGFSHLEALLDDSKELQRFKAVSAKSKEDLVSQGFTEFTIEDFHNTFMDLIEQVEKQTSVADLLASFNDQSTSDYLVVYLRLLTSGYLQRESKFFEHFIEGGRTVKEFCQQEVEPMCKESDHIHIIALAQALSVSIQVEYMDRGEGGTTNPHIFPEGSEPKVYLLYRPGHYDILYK
Sequence of EIF3H (O15372 whole entry): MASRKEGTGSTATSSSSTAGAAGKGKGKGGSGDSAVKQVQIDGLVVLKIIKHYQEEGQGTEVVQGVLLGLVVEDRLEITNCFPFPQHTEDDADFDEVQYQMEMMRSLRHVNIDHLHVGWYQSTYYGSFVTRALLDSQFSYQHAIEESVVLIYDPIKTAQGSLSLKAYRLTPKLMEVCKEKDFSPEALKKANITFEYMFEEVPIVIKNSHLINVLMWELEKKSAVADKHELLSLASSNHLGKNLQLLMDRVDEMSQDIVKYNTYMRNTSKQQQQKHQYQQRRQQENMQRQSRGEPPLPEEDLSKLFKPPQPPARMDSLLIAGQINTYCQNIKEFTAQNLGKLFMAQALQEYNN

O=C(CCl)N1CCN2C(=O)CCC2C1 (centres undefined)
inactive: ALG13 0.0971 | ATXN3 -0.237 | BAP1 -0.591 | EIF3F 0.0885 | EIF3H -0.0249 | FAM105A 0.154 | OTUB1 -0.19 | OTUD4 -0.461 | OTUD5 -0.499

— the supplement of paper PMC11732987, “Enantioselective OTUD7B fragment discovery through chemoproteomics screening and high-throughput optimisation” (Communications Chemistry, 2025)
